IMPase inh: qHTS Assay for Identifying the Cell-Membrane Permeable IMPase Inhibitors; Inositol monophosphatase 1 (Rattus norvegicus), P97697; CHO-M1 cells, IP1 accumulation, HTRF TR-FRET ratio; inhibition (IP1 accumulation), % at 46.1 µM; 120,000 tested, under 10 active; AID 901, 2007; active means well fitted curve in the direction sought with a large enough effect in the signal ratio, not every such curve was filed as active; inconclusive means small, poorly fitted or top-dose-only effect, or a change in a side signal; inactive means no such curve, though single readings can be large or run the other way; the % refers to the signal ratio;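 further: cells stimulated with carbachol in lithium chloride buffer; plate controls were DMSO basal wells for no effect and reference inhibitor wells for full effect; higher means more IMPase inhibition seen as more IP1 and lower FRET ratio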
Target sequence (P97697 whole entry, looked up): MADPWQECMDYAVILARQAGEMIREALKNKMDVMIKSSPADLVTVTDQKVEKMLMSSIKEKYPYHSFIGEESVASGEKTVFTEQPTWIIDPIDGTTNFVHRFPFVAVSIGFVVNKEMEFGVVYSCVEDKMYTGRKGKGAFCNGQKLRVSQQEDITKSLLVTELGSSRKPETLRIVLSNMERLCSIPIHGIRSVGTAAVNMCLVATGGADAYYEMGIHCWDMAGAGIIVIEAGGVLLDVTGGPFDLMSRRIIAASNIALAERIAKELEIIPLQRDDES
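Elevated IP1 in lysates lowers TR-FRET signal (665/620 ratio and 620 channel reported). Cells were CHO-M1, given carbachol (50 uM as added) plus 50mM LiCl, pH 7.4, 30 min, 37C; compounds titrated up to 46 uM; AC50 by Hill equation.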
Lamin A splicing: qHTS Assay for Modulators of Lamin A Splicing. HeLa LMNA splicing GFP/RFP minigene ratio, 48 h. Potency, µM (doses to about 46.1 µM), inactives show top-dose ratio change, negative = inhibition, actives largely listed as inhibitors. 200,000 compounds, 0.01% hits. AID 1487, 2009; active means well fitted inhibition curve with a large enough effect in the signal ratio, with a control signal flat, not every such curve was filed as active; inconclusive means small, poorly fitted or top-dose-only effect, or effect the other way, or a change in a side signal; the % refers to the signal ratio; further: potency means the concentration at half of the fitted maximal effect
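Read-out is the ratio of GFP to DsRed2 object intensity, acquired by 488 nm laser-scanning cytometry on HeLa lamin A-EGFP minigene reporter cells. Compound incubation 48 hrs at 37 °C in Opti-MEM with 2% FBS; DMSO 0.5% final.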
PNC inhibitor: High Content Assay for Compounds that inhibit the Assembly of the Perinucleolar Compartment; PC3M PTB-GFP, PNC prevalence imaging, 16 h; hits give low values; activity change (PNC), negative = inhibition, % at 10 µM; 140,000 compounds, 3.1% hits;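 active means readout at or below -70, meaning at least 70% loss of cells showing the perinucleolar compartment, a nuclear body marking cancer cells; inconclusive means readout between -30 and a set limit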;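 further: plate controls were DMSO wells for no effect and camptothecin positive control wells for full effect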
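Read-out is percentage of cells bearing a perinucleolar compartment, from automated 20x imaging of fixed, Hoechst-stained PC3M PTB-GFP cells. Cells were seeded 4 h, then exposed 16 h to compound (23 nl of library stock) in duplicate plates.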
Luc counter: Counterscreen for Luciferase (Kinase-Glo TM) Inhibition | Luciferin 4-monooxygenase (Photuris pensylvanica), Q27757 | Kinase-Glo luciferase, ATP luminescence, 8 min | Potency, µM (highest dose often 38.3 µM), without a hit: at the highest dose activity change, negative = inhibition, most hits filed as inhibitors | 200,000 compounds, 0.28% hits | AID 1379, 2008; active means well fitted inhibition curve with a large enough effect; inconclusive means small, poorly fitted or top-dose-only effect; further: potency means the concentration at half of the fitted maximal effect; nearly all actives have a fitted effect of over 60% in size
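Recombinant Kinase-Glo luciferase, 10 uM ATP (linear range), luciferin; imidazole pH 7.2 / KCl / MgCl2 / Tween / BSA buffer; 8 min RT; luminescence.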
HPGD block: qHTS Assay for Inhibitors of HPGD (15-Hydroxyprostaglandin Dehydrogenase) | purified HPGD, NADH fluorescence kinetic, PGE2 substrate | 150,000 compounds, 4.3% hits | 15-hydroxyprostaglandin dehydrogenase [NAD(+)] (Homo sapiens), P15428 | Potency, µM, for the others: top-dose activity change, negative = inhibition, actives largely listed as inhibitors; further: potency means the concentration at half of the fitted maximal effect
Target sequence (P15428 whole entry, looked up): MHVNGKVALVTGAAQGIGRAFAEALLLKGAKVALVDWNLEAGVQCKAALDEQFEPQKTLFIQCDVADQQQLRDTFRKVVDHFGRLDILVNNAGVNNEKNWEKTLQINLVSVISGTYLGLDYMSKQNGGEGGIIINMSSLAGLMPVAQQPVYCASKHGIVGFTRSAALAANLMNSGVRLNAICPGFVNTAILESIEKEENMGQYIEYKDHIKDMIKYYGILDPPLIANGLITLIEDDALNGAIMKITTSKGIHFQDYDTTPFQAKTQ
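NADH formation kinetics: reaction with 30 uM PGE2 and 1 mM NAD+ (final), 20 nM enzyme, Tris-HCl pH 8 with Tween 20, after 15 min compound preincubation at room temperature. Fluorescence change, last versus first of five reads.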
ALDH1A1 block: qHTS Assay for Inhibitors of Aldehyde Dehydrogenase 1 (ALDH1A1); Potency, µM (highest dose often 75.3 µM), for inactives: top-dose activity, negative = inhibition, most hits filed as inhibitors; Aldehyde dehydrogenase 1A1 (Homo sapiens), P00352; 220,000 compounds, 7.3% hits; Purified ALDH1A1, NADH fluorescence, propionaldehyde substrate; AID 1030, 2008;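 further: potency means the concentration at half of the fitted maximal effect; plate controls were no enzyme wells and a reference inhibitor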
* hit, by the source's call; u = inconclusive; x = not tested or not shown; [ ] = dose if it differs, or a comment. Only some compounds are listed: those with a hit (about 10% of all), similar ones and a draw of the others. Unless noted, the call rests on the fitted dose curve; in most records, active means well fitted inhibition curve with a large enough effect (not every such curve was filed as active); inconclusive means small, poorly fitted or top-dose-only effect, or another doubt; inactive means no such curve, though single readings can be large or run the other way. Unless noted, on the % scale 0 is the no-effect control and ±100 the full control effect.

SMILES	IMPase inh	Lamin A splicing	PNC inhibitor	Luc counter	HPGD block	ALDH1A1 block
O=[N+]([O-])c1ccc(Cl)c(CN2CCC(O)CC2)c1	x	u	-123.8*	-0.8%	-10.1%	u
COc1cccc(-c2nn3c(=O)cc(CN4CCN(S(=O)(=O)c5ccc(C)cc5)CC4)nc3s2)c1	x	6.2%[46 µM]	x	x	x	x
CCOc1cc(N2CCOCC2)c(OCC)cc1NC(C)C(=O)N1CCN(CC)CC1 (centres undefined)	x	u	x	-2.2%	x	22.4µM*
CC1(C)CC(=O)C2=C(C1)Nc1ccccc1N=C2	19.1	-0.9%	-14.3	-17.8%	-12.0%	1.78µM*
COc1ccc(-c2nn3c(=O)cc(CN4CCN(C(=O)Nc5ccc(C)c(Cl)c5)CC4)nc3s2)cc1	x	6.4%[46 µM]	x	x	x	x
CC1CCCN(c2ncnc3c2cnn3-c2ccc(F)cc2)C1 (centres undefined)	x	-4.8%[46 µM]	x	x	x	x
Fc1cccc(NC(=S)NCCc2ccccc2)c1	x	u	46.3	-1.3%	-23.7%	u
O=C(CN1C(=O)C2(OCCO2)c2ccccc21)c1ccc(Br)cc1	5.2	u	u	x	x	14.1µM*
O=C(OCc1cnc(Cl)s1)c1ccccc1Cl	5.8	-1.1%	44.0	-1.6%	-11.3%	-3.3%
CCOC(=O)c1cnc(-c2ccccc2)nc1N1CCOCC1	x	11.7%[46 µM]	x	8.6%	x	-4.4%
O=C(O)/C=C\C(=O)Nc1ccc(Oc2ccccc2)cc1	0.7	7.0%	12.8	-3.4%	-17.9%	11.2µM*
Nc1nonc1C(=O)NCCNS(=O)(=O)c1ccc(Br)cc1	3.3	-6.4%	-89.9*	7.7%	-7.7%	10.2%
COCC(=O)N(Cc1cc2ccccc2[nH]c1=O)c1ccc(OC)cc1	4.9	3.6%	-16.2	1.2%	-20.4%	31.6µM*
COCCNC(=O)c1cccc(Nc2nc(-c3ccccc3)c3cc(Cl)ccc3n2)c1	7.3	u	-18.6	2.2%	28.2µM*	-10.3%
CCN(CC)S(=O)(=O)c1ccc2c(c1)nc(CCC(=O)Nc1ccc3c(c1)OCO3)n2CC	x	u	11.6	-3.8%	-11.3%	2.82µM*
COC(=O)c1c(NC(=O)/C=C/C(=O)O)sc(C)c1-c1ccc(C(C)C)cc1	x	u	x	0.0%	x	7.94µM*
Fc1ccc(N=C2NN=C(c3cc(F)ccc3F)CS2)cc1	8.0	u	17.7	-1.2%	-20.8%	u
CCOc1cccc(-c2nnc(SCC(=O)Nc3cc(OC)cc(OC)c3)n2N)c1	-4.5	7.3%	u	-2.9%	16.8%	-10.2%
O=C(Nc1nc(-c2ccncc2)cs1)C1c2ccccc2Oc2ccccc21	x	u	-13.7	2.6%	-3.6%	-5.8%
CC(C)(C)OC(=O)N[C@@H](Cc1ccccc1)c1nnc(S(=O)(=O)Cc2ccccc2)o1	10.0	u	14.0	1.0%	3.55µM*	u
CCOc1ccc(NC(=O)CSc2nccn2C)cc1	-3.1	-7.1%	-100.0*	-2.1%	-9.3%	4.3%
Cc1nc2cnc(Oc3cccc(Cl)c3)nc2n(CCc2ccccc2)c1=O	x	x	x	-1.9%	-11.7%	6.31µM*
COc1cc(NC(=O)CN2CCCN(Cc3cccc(F)c3)S2(=O)=O)cc(OC)c1	x	-5.1%[46 µM]	x	x	x	x
CCOC(=O)c1cccc(NC(=O)N2CC(CC)Oc3ccccc32)c1 (centres undefined)	x	-8.9%[46 µM]	x	x	x	x
COc1ccc(-c2noc(CN(C)S(=O)(=O)c3ccc(Cl)cc3)n2)cc1OC	6.4	u	-92.2*	0.4%	-10.8%	7.3%
SMILES	IMPase inh	Lamin A splicing	PNC inhibitor	Luc counter	HPGD block	ALDH1A1 block
CCCCc1nc2c(c3c1C[C@H](C)OC3)CN(C(=O)Cc1cccc(OC)c1)CC2	x	-5.6%[9.22 µM]	x	-5.4%[7.66 µM]	-6.5%	7.4%[13.5 µM]
COc1cc(/C=C2/C(=O)NN(c3cccc(F)c3)C2=O)ccc1OC(=O)c1ccco1	1.6	-10.7%	-80.6*	-1.4%	3.98µM*	22.4µM*
CN1CCN(Cc2c(O)ccc3occ(C(=O)c4ccccc4)c23)CC1	7.4	-16.0%	u	4.5%	-4.9%	0.0%
CC(=O)N1CCc2c(sc3c2c(=O)n(-c2ccccc2)c(=O)n3Cc2ccccc2Cl)C1	x	5.8%	-114.3*	2.1%	-7.8%	-13.9%
COc1ccc(-n2c(=O)c(-c3ccc(F)cc3)nc3cncnc32)cc1	x	11.4%	x	x	x	-9.3%
COc1cc(Br)c(C2CC(=O)Nc3cc(OC)c(OC)c(OC)c32)cc1OC (centres undefined)	2.2	x	x	x	x	x
CN(CCOc1ccc(-c2ccn(S(=O)(=O)c3cccc4ccccc34)n2)cc1)c1ccccn1	4.0[1.84 µM]	-19.5%	-89.2*	2.4%	-14.2%	10.2%
COc1ccc(NC(=O)C(OC)c2ccccc2)cc1Cl (centres undefined)	x	u	u	0.6%	-6.8%	12.6µM*
COc1ccccc1CNC(=O)c1cccs1	12.8	1.7%	-5.7	-1.7%	15.8µM*	11.1%
CC(=O)Nc1c(O)nc(SCC(=O)Nc2cccc(C)c2)[nH]c1=O	0.1	7.2%	u	-4.1%	-7.8%	-6.6%
Cc1oncc1C(=S)Nc1ccccc1	2.5	-0.1%	-91.8*	-5.1%	-15.8%	u
COCCN(C)Cc1cn(-c2ccc(F)cc2F)nc1-c1ccccc1C	x	x	x	-2.5%	x	25.1µM*
COc1ccc(Cn2c(SCc3cc(C)ccc3C)nc3cc(OC)c(OC)cc3c2=N)cc1	5.4	u	-114.2*	-0.6%	u	u
CS(=O)(=O)Nc1ccc(C2=NN(C(=O)c3ccco3)C(c3ccc(F)cc3)C2)cc1 (centres undefined)	x	u	x	3.0%	x	u
O=C(CSc1cccc[n+]1[O-])Nc1cc(S(=O)(=O)N2CCOCC2)ccc1Cl	x	-6.9%	-88.3*	-0.5%	-10.8%	-12.5%
O=C(N/N=C/c1ccc(N2CCOCC2)o1)c1ccccc1[N+](=O)[O-]	x	4.1%	8.8	0.3%	-19.2%	u
COc1ccc2c(c1)-c1c(sn(-c3ccccc3)c1=S)C(C)(C)N2	x	u	u	-0.8%	-2.2%	6.5%
N#C/C(=C\c1ccc(-c2ccc(S(=O)(=O)N3CCOCC3)cc2)o1)C(=O)NC1CC1	x	-6.4%	-16.9	2.5%	14.1µM*	u
CCN(CC)CCCn1c(-c2ccccc2)nc2c(NCCOC)nc(C)nc21	x	x	x	-1.6%	u	u
CCCCn1nnnc1NCc1ccc(N(CC)CC)cc1	4.9	6.1%	-22.5	-3.9%	1.6%	8.7%

Source: PubChem
